For 40 compounds, growth results are on record in PubChem BioAssay (NCI).

About 83,000 compounds went through this panel and 20% of them were active in at least one assay; those are over-represented in the sample as a whole.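 Values shown are percent growth following 48 h exposure of cells in 96-well plates to a single concentration of compound; below 10 was considered active.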 A number with no mark means an inactive call. Calls of active or inactive are those of the source.

The subject of this test is HL-60(TB) leukemia. Briefly: NCI-60 one-dose screen, 48 h (100 = growth as untreated, 0 = no growth, -100 = all killed). The following applies: 10 µM unless noted.
`CN=C1C=CC(=C(c2ccc(N(C)C)cc2)c2ccc(N(C)C)cc2)C=C1`: the growth was -1.23% (active).
Consider `O=C(COc1cccc(/C=C2\Cc3ccccc3C2=O)c1)c1ccc(Cl)cc1`, for which the growth is 94.2%.
Regarding `Cc1ccc([C@H]2c3[nH]c4ccccc4c3C[C@H]3C(=O)N(CCCCCCC(=O)NO)CC(=O)N23)cc1`, the growth was 18.6%.
As for `COc1ccc(-c2cn[nH]c2-c2cc(OC)c3c(c2)OCO3)cc1`, the figure is -29% (active); as for `COc1cc(-c2nc(-c3nc4cc(C(=O)c5ccccc5)ccc4[nH]3)cc3c2[nH]c2ccccc23)cc(OC)c1OC`, 89.7%; as for `COC(=O)CCCCCn1c2ccccc2c2c3c(c4c5ccccc5[nH]c4c21)C(=O)N(O)C3=O`, 19.1%.
Take `Cc1cn(-c2cc(NC(=O)c3ccc(C)c(Nc4nccc(-c5cccnc5)n4)c3)cc(C(F)(F)F)c2)cn1`: the growth was 53.3%.
Take `CCOC(=O)N1CCN(S(=O)(=O)c2oc(-c3ccc(Cl)cc3)nc2C#N)CC1`: the growth was 56.4%.
To `O=C(NC1CCCCC1)C(c1cccs1)N(CCc1ccccc1)C(=O)c1ccco1` (stereo not given) belongs 100%.
For `COc1ccc(/C=N/Nc2c3ccccc3nc3ccccc23)cc1`, the growth is 92.9%.
As for `CN1C(=O)N(C)[C@H]2NC(NN)=N[C@H]21`, the figure is 102%; as for `CCN(CC)CC(O)CNc1c2ccc(Cl)cc2nc2ccc(OC)cc12` (stereo not given), -0.864% (active).
To `O=C1/C(=C\c2cccc(OCCCCCOc3ccc(Cl)cc3)c2)N=C2SCCCN12` belongs 36%; to `Nc1ncnc(Nc2ccccc2)n1`, 107%.
For the compound `Cc1cc([N+](=O)[O-])ccc1NC(=O)c1ccc2c(c1)nc(-c1ccccc1)n2C1CCCCC1`, the growth is 64.7%.
On to `C=C(C)[C@@H]1CC=C2c3sc(-c4ccc(C)cc4)nc3C[C@@H](C)[C@]2(C)C1`, for which the growth is 102%.
As for `CCCCCCCCCCCCCCCCCC(=O)Nc1ccc(O)cc1`, the figure is 5.77% (active); as for `CCOC(=O)c1nnn(-c2no[n+]([O-])c2-c2ccc(OC)cc2)c1COc1cccc2cccnc12`, -18.3% (active).
To `Cc1cc(NCCCCNc2ccnc3cc(Cl)ccc23)nc(Nc2ccc(C(=O)N3CCCC3)cc2)n1` belongs 14.7%.
As for `CCCN1[C@@H]2CC[C@H]1/C(=C\c1ccc(OC)c(OC)c1)C(=O)/C2=C/c1ccc(OC)c(OC)c1`, the figure is 20.5%; as for `O=C(/C=C/c1ccc(C(F)(F)F)cc1)c1ccc(Nc2nc(NCCO)nc(Nc3ccc(Cl)cc3)n2)cc1`, 77%; as for `CC(Cc1cccc2ccccc12)C(N)=O` (stereo not given), 99.5%.
Turning to `O=C(O)c1ccnc(Br)c1`, the growth was 96.5%.
As for `N#Cc1c(N)nc(Nc2nc3ccccc3[nH]2)nc1-c1ccc(Cl)cc1`, the figure is 106%; as for `COc1ccc(-c2cc(-c3cccnc3)nc3sc4c(N)c(C(C)=O)c(-c5ccccc5)nc4c23)cc1OC`, 78%.
To `N#C/C(=C1\SC(=O)CN1c1ccccc1)c1nc2ccccc2s1` belongs 92.8%.
Turning to `CCn1cc(C(=O)O)c(=O)c2cc(F)c(N3CCN(S(=O)(=O)c4cccc5ccccc45)CC3)cc21`, the growth is -46.2% (active).
Take `Cc1ccc2cc3c(NC(=O)c4cccnc4)nn(C)c3nc2c1`: the growth was 87.8%.
Take `O=C(/C(=C/c1ccc([N+](=O)[O-])cc1)SCc1ccc(F)cc1)c1ccc(F)cc1`: the growth was 68.8%.
As for `COc1cc(-c2csc(NC(=O)Nc3ccc(Cl)c(C(F)(F)F)c3)n2)cc(OC)c1OC`, the figure is -6.26% (active).
As for `Fc1ccc2nc(-c3ccc(-c4noc(-c5ccc(Cl)cc5)n4)cc3)[nH]c2c1`, the figure is 88.7%.
As for `CCOC(=O)c1c(NC(=O)c2cccc(C(F)(F)F)c2)sc2c(CN(C)C)c(O)ccc12`, the figure is 16.3%; as for `CCCCC1COc2cccc3c2N1C=C/C3=C\C(=O)N(C)c1cccc(Cl)c1` (stereo not given), 98.7%; as for `CC(=O)Nc1cc(F)cc(C(F)(F)F)c1Cl`, 100%.
Consider `Cc1ccc2c(c1)C(C)Cc1c(ncnc1-n1cnc3ccccc31)N2C` (stereo not given), for which the growth was -19.1% (active).
To `CCOC(=O)c1c(C)nc2c(c1N)/C(=C/c1cccs1)C(=O)N2c1ccc(OC)cc1` belongs 90.2%; to `Cc1ccc(/C=C(\C#N)C(=O)Nc2ncc(Cc3cc(Cl)ccc3Cl)s2)o1`, 22.5%.
As for `CCCCN=C(N)c1ccc(OCCSCCOc2ccc(C(N)=NCCCC)cc2)cc1`, the figure is 38.8%; as for `Fc1ccc(/C=N/n2c(-c3cc(Cl)cc(Cl)c3Cl)nn(CNc3ccc(Cl)nn3)c2=S)cc1`, 90.1%; as for `CN1CCN(c2ccc3nc(-c4[nH]ncc4Nc4ncnc5c4OCCCN5)[nH]c3c2)CC1`, -28.7% (active).
